Data on four compounds can be found in PubChem BioAssay (NCATS).

Assay [1] in a line: AP1 Signaling Pathway (AID 357; active means well fitted curve in either direction with a large enough effect, not every such curve was filed as active;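 further: ME-180 reporter cells stimulated with EGF at its EC50 level; on the % scale 0 is the no-effect control and ±100 the full control effect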). To be noted: ME-180 AP-1-bla reporter, EGF-induced, beta-lactamase ratio, 5 h. The method in brief: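 A ratiometric CCF4 readout (405 nm excitation; 460 and 530 nm emission) quantified AP-1-driven beta-lactamase in ME-180 cells after 5 h with compound and EC50 EGF; AC50 values were derived for activators and inhibitors.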
Assay [2] addresses Cytochrome P450 1A2 (Homo sapiens) (UniProt P05177). Description: p450-cyp1a2 (AID 410; calls by dose curve; further: potency means the concentration at half of the fitted maximal effect). To be noted: recombinant CYP1A2, luciferin-ME demethylation, luminescence; series mostly up to 57 µM. The method in brief: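 Luminescent readout of luciferin formed from Luciferin-ME by human CYP1A2; data normalized against complete inhibition by 57 uM furafylline. Enzyme 20nM, substrate 100uM at Km, 100mM KPO4 buffer, 60 min reaction at room temperature.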

A short description of assay [3]: Stat Signaling Pathway (AID 446; active means well fitted curve in either direction with a large enough effect, not every such curve was filed as active;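 further: ME-180 cervical cancer cells given 40 pM IL-6 alongside compound; SIE-controlled beta-lactamase reporter measured as 460/530 nm FRET emission ratio; on the % scale 0 is the no-effect control and ±100 the full control effect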). To be noted: ME-180 SIE beta-lactamase reporter, IL-6 stimulated, 5 h. The method in brief:
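Screening format detects activators and inhibitors alike: ME-180 SIE-bla cells stimulated at 40 pM IL-6 for 5 hrs with compound, then dual-emission beta-lactamase read at 405 nm excitation.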

Assay [4] addresses Glucocorticoid receptor (Homo sapiens) (UniProt P04150). Description: GR-GFP Redistribution (AID 450;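 active means compounds whose dose series gives a full or clear partial fitted curve of increased nuclear translocation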; further: potency means the concentration at half of the fitted maximal effect). The note with it: U2OS GR-GFP nuclear translocation, laser cytometry, 2 h.
The target is the same in assay [5]. The experiment in a line: GR-EFC Redistribution (AID 451; calls by dose curve; further: potency means the concentration at half of the fitted maximal effect). The note with it: CHO-K1 GR-EFC translocation, beta-gal luminescence, 2 h. In outline:
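CHO-K1 cells expressing nuclear EA and GR-ED fragments of b-gal; compounds titrated up to 46 uM final, 2 h at 37 C. GR nuclear translocation read as complemented b-gal luminescence after 1 h RT detection.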

In assay [6] the target is 3',5'-cyclic-AMP phosphodiesterase 4B (Homo sapiens) (UniProt Q07343). The experiment in a line: qHTS Assay for Inhibitors of PDE-IV (AID 607; active means well fitted activation curve with a large enough effect in the main read-out, with a control signal flat, not every such curve was filed as active; further: potency means the concentration at half of the fitted maximal effect). The note with it: HEK293 ACTOne CNG channel cells, membrane potential fluorescence; series mostly up to 22.9 µM. In outline:
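The readout is membrane depolarisation from a cAMP-sensing CNG channel, detected with a potential dye at ex 535/em 590. Cells were HEK293-derived (endogenous PDE-IV) at 1000 cells/well, titrated up to 22.9 uM final.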
A general note: In qHTS, concentration-response curves come from the screen itself.

Assay [7] has as its target Cytochrome P450 3A4 (Homo sapiens) (UniProt P08684). Description: qHTS Assay for Activators of Cytochrome P450 3A4 (AID 885). Further: nearly all actives have a fitted effect of over 65% in size. The note with it: recombinant CYP3A4, Luciferin-PPXE luminescence, 60 min; series mostly up to 57.1 µM. The method in brief: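 Steps: enzyme/substrate mix dispensed; compound added, 10 min RT; NADPH regeneration solution added, 60 min RT; luciferin detection buffer stops reaction; 20 min later luminescence measured.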

Assay [8] deals with Cytochrome P450 2D6 (Homo sapiens) (UniProt P10635). The experiment in a line: qHTS Assay for Inhibitors and Substrates of Cytochrome P450 2D6 (AID 891). Further: potency means the concentration at half of the fitted maximal effect; nearly all actives have a fitted effect of over 60% in size. The note with it: recombinant CYP2D6, luciferin-ME EGE luminescence; series mostly up to 57.1 µM. In outline:
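Human CYP2D6 (5 nM) with 30 uM Luciferin-ME EGE (at Km) in 100 mM KPO4, compound preincubated 10 min, then NADPH regeneration system for 60 min at room temperature. Luciferin read by luminescence; normalized to 1.43 uM quinidine.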

A short description of assay [9]: qHTS Assay for Lipid Storage Modulators (AID 1519; calls by dose curve). To be noted: Drosophila S3 cells, BODIPY lipid droplet/cell ratio, laser cytometry, cells loaded with oleic acid. The method in brief:
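Cells seeded at 5,000 per well were treated with compounds over a concentration series and loaded with oleic acid (400 uM, as added). Lipid droplet fluorescence (488 nm excitation, 500-530 nm channel) was read by laser-scanning cytometry and normalized to 20 uM Triacsin C.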

The target of assay [10] is Ubiquitin carboxyl-terminal hydrolase 1 (Homo sapiens) (UniProt O94782). The experiment in a line: Inhibitors of USP1/UAF1: Pilot qHTS (AID 504865).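 Further: rhodamine fluorescence freed from ubiquitin-rhodamine substrate followed over time; top concentration of the series differs between compounds; on the % scale 0 is the no-effect control and ±100 the full control effect; nearly all actives have a fitted effect of over 35% in size.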 The note with it: purified USP1/UAF1, Ub-rhodamine cleavage fluorescence; series mostly up to 114 µM. In outline:
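In 50mM HEPES pH 7.8 containing 0.5mM EDTA, 1mM TCEP, 0.1 mg/ml BSA and 0.01% Tween-20, 1nM USP1/UAF1 is exposed to compound for 15 min, then Ub-Rho (150nM final) is added and fluorescence is read over time.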

Assay [11] has as its target DNA dC->dU-editing enzyme APOBEC-3G (Homo sapiens) (UniProt Q9HC16). The experiment in a line: qHTS for inhibitors of Vif-A3G interactions: Validation (AID 588379). Further: 0% is about no effect. The note with it: Vif-A3G protein interaction assay; series mostly up to 46.1 µM. The method in brief:
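HeLa cells stably expressing Vif and A3G-eYFP, 700 cells/well, incubated overnight at 37 deg C, then exposed to compound overnight at 37 deg C. Inhibition of Vif-mediated degradation read as increased yellow fluorescence (Ex 488/Em 500-530) by laser-scanning cytometry.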

The test system of assay [12] is Zika virus NS2B-NS3 protease. Description: Primary screen GU AMC qHTS for Zika virus inhibitors (AID 1347154).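 Further: 0% = no-inhibitor control and -100% = no-enzyme control; nearly all actives have a fitted effect of over 70% in size.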 To be noted: Zika NS2B-NS3 unlinked protease, AMC fluorogenic substrate; series mostly up to 54.1 µM. The method in brief:
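Unlinked Zika NS2B hydrophilic domain–NS3 protease complex at 25 nM in 10 mM Tris-HCl pH 8.0, 0.01% Tween 20, with an AMC peptide substrate. Fluorescence change (340/450 nm) over 15 min at room temperature, normalized to controls, fitted to 4-parameter Hill.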

A short description of assay [13]: Primary qHTS for small molecule stabilizers of the endoplasmic reticulum resident proteome: Secreted ER Calcium Modulated Protein (SERCaMP) assay (AID 1508630). Further: on the % scale 0 is the no-effect control and ±100 the full control effect. To be noted: SH-SY5Y GLuc-SERCaMP (Gaussia luciferase released on ER calcium loss) secretion, thapsigargin, luminescence; series mostly up to 38.4 µM. In outline: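 GLuc-SERCaMP-expressing SH-SY5Y cells, pretreated 16 h with compound, are challenged with thapsigargin to empty ER calcium stores; after 4 h, coelenterazine is added directly to the medium and luminescence is imaged.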

Assay [14] can be described thus: NFAT Signaling Pathway (AID 444; active means well fitted curve in either direction with a large enough effect, not every such curve was filed as active;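 further: carbachol stimulus at about its EC50 of 1 µM final; on the % scale 0 is the no-effect control and ±100 the full control effect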). To be noted: Jurkat NFAT-bla M1, carbachol, beta-lactamase ratio, 5 h. In outline:
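Jurkat cells with NFAT-driven β-lactamase reporter and co-expressed M1 receptor, stimulated with carbachol (final 1 uM, ~EC50), compound titration, 5 h at 37 °C. CCF4 loaded 1 h at RT; 460/530 nm ratio gave %activity and AC50.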

Assay [15] deals with Mitogen-activated protein kinase 10 (Mus musculus) (UniProt Q61831). The experiment in a line: JNK3 AlphaScreen Assay (AID 530; active means well fitted curve in either direction with a large enough effect, not every such curve was filed as active). The note with it: JNK3 lysate, c-Jun phosphorylation; series mostly up to 57.1 µM. In outline:
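Pre-activated (IL-1β/TNFα) JNK3 in HepG2 lysates phosphorylates biotin-GST-cJun(1-79), 10 uM ATP; anti-phospho-cJun(Ser73) AlphaScreen read at room temperature, pH 7.6 Tris buffer. Compounds pre-incubated 15 min as titrations.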
For orientation: In Alpha technology, singlet oxygen from a donor bead excites a nearby acceptor bead.

The mark [16] stands for this setting: measured here: cell count channel max response.
Setting [17] is: measured here: lipid channel max response.

“And” between values parts separate entries of the source, which are not always exact repeats. Equal values may be shown once. Results filed as inconclusive are left out. More than one record can exist for a structure, and the calls need not agree. The source made the active and inactive calls. Unless noted, the call rests on the fitted dose curve; in most records, active means well fitted curve in the direction sought with a large enough effect; inconclusive means small, poorly fitted or top-dose-only effect, or another doubt; inactive means no such curve, though single readings can be large; an effect the other way counts as inactive or inconclusive.

3',5'-cyclic-AMP phosphodiesterase 4B (Homo sapiens), sequence (Q07343 whole entry, looked up): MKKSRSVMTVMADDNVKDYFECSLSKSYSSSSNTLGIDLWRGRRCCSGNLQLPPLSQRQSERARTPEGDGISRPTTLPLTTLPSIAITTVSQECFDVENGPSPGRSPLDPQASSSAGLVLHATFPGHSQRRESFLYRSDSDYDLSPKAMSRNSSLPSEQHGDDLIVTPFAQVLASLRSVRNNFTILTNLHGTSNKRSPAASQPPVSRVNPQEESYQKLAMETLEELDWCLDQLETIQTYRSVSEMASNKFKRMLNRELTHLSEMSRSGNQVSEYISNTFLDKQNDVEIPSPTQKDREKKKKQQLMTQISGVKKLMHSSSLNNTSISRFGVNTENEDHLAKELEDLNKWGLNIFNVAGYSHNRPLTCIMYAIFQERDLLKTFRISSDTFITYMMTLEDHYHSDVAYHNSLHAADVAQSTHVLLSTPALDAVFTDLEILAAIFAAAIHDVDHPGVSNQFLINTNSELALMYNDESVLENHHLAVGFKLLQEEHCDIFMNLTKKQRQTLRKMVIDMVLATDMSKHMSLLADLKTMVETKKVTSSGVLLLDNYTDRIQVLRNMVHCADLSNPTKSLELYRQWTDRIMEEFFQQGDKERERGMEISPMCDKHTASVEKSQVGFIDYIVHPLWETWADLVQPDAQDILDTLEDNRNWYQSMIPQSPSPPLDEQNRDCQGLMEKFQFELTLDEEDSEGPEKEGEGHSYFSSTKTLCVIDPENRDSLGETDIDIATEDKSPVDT
DNA dC->dU-editing enzyme APOBEC-3G (Homo sapiens), sequence (Q9HC16 whole entry, looked up): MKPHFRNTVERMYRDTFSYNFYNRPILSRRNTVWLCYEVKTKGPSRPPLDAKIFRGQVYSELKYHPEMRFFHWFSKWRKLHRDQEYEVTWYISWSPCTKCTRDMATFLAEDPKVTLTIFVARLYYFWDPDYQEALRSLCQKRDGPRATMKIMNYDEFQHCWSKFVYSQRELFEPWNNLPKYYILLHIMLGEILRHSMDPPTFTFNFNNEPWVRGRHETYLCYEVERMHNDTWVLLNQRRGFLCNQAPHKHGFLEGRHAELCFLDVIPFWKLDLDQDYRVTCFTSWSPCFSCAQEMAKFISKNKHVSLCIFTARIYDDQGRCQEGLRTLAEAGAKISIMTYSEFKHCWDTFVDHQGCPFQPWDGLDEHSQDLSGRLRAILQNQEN
Ubiquitin carboxyl-terminal hydrolase 1 (Homo sapiens), sequence (O94782 whole entry, looked up): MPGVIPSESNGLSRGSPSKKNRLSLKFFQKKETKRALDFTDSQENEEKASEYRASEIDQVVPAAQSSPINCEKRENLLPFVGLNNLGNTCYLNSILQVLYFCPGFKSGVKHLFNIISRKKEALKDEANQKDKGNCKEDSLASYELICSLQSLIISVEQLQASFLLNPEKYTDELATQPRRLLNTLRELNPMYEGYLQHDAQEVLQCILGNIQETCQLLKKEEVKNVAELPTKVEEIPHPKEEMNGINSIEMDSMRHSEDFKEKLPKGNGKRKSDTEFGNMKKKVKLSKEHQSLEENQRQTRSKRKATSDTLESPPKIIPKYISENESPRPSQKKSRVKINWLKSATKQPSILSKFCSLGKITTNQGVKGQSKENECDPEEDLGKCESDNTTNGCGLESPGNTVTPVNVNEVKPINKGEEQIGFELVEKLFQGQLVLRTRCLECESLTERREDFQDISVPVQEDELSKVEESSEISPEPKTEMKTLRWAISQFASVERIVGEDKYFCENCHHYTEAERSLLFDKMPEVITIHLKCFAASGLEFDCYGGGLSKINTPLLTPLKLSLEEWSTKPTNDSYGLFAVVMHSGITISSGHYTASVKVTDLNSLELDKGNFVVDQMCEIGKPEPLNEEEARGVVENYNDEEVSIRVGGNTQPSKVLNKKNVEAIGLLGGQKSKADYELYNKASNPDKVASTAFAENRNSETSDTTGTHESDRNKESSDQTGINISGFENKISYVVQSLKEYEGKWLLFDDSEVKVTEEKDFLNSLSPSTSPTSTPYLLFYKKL
Glucocorticoid receptor (Homo sapiens), sequence (P04150 whole entry, looked up): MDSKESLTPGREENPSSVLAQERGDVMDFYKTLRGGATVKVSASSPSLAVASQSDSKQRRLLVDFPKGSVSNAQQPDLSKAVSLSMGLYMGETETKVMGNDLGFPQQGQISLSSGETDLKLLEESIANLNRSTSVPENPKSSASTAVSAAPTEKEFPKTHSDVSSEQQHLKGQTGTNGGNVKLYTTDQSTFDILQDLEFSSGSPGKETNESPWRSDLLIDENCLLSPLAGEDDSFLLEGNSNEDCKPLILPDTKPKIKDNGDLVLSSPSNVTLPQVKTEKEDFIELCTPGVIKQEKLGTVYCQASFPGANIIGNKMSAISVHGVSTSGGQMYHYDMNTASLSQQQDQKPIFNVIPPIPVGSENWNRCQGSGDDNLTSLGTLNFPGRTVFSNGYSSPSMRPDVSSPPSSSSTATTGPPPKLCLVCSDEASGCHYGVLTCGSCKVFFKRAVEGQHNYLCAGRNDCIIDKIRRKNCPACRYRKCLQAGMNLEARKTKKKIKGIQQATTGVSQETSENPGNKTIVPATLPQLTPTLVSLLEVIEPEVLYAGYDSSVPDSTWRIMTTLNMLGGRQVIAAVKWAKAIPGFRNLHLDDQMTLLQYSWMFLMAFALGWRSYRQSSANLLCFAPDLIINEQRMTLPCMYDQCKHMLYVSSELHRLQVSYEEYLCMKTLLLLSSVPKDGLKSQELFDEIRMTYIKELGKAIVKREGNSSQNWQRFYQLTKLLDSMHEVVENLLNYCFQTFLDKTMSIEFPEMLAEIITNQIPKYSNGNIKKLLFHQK
Cytochrome P450 1A2 (Homo sapiens), sequence (P05177 whole entry, looked up): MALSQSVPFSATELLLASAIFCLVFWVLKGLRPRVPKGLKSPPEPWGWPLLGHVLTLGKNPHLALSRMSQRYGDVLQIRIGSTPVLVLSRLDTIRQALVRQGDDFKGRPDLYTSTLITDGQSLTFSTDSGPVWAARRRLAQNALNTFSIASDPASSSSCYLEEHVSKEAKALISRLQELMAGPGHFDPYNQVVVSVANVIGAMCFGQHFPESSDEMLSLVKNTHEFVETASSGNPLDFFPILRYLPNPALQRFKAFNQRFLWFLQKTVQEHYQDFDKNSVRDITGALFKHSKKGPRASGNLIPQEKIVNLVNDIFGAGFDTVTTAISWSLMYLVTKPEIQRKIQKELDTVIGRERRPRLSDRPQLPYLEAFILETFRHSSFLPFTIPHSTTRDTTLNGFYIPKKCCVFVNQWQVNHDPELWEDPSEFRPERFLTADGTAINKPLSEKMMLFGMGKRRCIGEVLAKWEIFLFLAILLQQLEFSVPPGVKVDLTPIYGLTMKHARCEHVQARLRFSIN
Cytochrome P450 2D6 (Homo sapiens), sequence (P10635 whole entry, looked up): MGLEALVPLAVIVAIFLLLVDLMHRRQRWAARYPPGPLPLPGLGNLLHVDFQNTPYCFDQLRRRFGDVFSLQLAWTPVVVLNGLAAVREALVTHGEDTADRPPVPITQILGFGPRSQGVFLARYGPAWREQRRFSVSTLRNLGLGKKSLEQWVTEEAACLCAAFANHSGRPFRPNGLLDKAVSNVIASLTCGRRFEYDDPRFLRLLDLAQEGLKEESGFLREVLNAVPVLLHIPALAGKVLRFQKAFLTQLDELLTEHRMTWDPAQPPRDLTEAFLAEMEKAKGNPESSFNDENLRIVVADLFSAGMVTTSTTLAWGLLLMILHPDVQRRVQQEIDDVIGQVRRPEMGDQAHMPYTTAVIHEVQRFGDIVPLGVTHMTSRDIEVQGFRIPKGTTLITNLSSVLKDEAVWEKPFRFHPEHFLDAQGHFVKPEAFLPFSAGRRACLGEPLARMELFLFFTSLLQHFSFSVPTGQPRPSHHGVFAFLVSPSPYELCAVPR
Cytochrome P450 3A4 (Homo sapiens), sequence (P08684 whole entry, looked up): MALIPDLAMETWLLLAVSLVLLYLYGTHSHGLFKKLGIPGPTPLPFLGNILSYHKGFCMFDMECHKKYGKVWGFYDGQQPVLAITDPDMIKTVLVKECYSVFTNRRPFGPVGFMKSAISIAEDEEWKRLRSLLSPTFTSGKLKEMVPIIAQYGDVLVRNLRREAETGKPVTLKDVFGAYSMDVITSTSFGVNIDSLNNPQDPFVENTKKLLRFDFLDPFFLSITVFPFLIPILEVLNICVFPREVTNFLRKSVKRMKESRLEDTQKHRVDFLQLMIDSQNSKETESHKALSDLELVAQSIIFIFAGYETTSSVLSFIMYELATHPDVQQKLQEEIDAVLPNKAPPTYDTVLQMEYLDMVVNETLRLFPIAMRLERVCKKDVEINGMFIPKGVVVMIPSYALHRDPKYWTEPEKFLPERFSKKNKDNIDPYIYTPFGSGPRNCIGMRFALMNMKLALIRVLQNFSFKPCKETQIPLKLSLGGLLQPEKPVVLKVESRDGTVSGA

Turning to `CCN(CC)CCOC(=O)C1(c2ccc([N+](=O)[O-])cc2)CCCC1`, the values for the activity change, negative = inhibition in assay [1] (at 17.2 µM (top of the series)), in assay [9] (at 25.7 µM (top of the series)) and in [9] (at 57.5 µM (top of the series)) were 3.14% (inactive), -0.418% (inactive) and -3.02% (inactive), respectively. The Potency in assay [2] was 3.98 µM (active) and 3.16 µM (active); in assay [4] it was > 20.6 µM (inactive) and > 46 µM (inactive); in assay [5], > 20.6 µM (inactive) and > 46 µM (inactive); in assay [6], “inactive and 4.77 µM (active)”; in [8], 3.98 µM (active) and 5.01 µM (active). Besides, the activity, negative = inhibition in assay [3] (at 17.2 µM (top of the series)) is 6.83% (inactive). Also, the Potency entry in assay [7], in [10], in [11], in assay [12] and in [13] was “inactive” throughout. In addition, the max response was -8.14% and -12.9% in assay [9] (setting [16]); -19.2% and -15.6% in assay [9] (setting [17]).
For the compound `COC(=O)[C@@H]1[C@@H]2C[C@H]3c4[nH]c5ccccc5c4CCN3C[C@@H]2CC[C@@H]1O`, the activity change, negative = inhibition in assay [1] (at 7.69 µM (top of the series)) was -0.0828% (inactive); in assay [1] (at 17.2 µM (top of the series)) it was 0.544% (inactive) and 5.73% (inactive) and 0.793% (inactive); in [14] (at 7.69 µM (top of the series)) it was -0.996% (inactive); in [14] (at 17.2 µM (top of the series)), -15% (inactive) and 0.703% (inactive) and 5.17% (inactive); in assay [9] (at 25.7 µM (top of the series)), 1.23% (inactive) and -2.04% (inactive) and -1.29% (inactive). Also, the activity, negative = inhibition in [3] (at 7.69 µM (top of the series)) is 0.353% (inactive); in assay [3] (at 17.2 µM (top of the series)) it was 5.5% (inactive) and -1.53% (inactive) and 0.108% (inactive). Further, the Potency result in assay [15], in assay [6], in [10], in [11], in assay [12] and in assay [13] was “inactive” throughout. The max response in [9] (setting [16]) is -5.31% and -9.47% and 16%; in assay [9] (setting [17]), -5.26% and -13% and 13.4%.
For the compound `CCC(=O)NC1Cc2ccccc2C(c2ccccc2)C1` (stereo not given), the Potency entry in [12] and in [13] was “inactive” in each case.
`CC[N+]1(C)C2CCC1CC(OC(=O)[C@H]1CCC(C(=O)OC3CC4CCC(C3)[N+]4(C)CC)(c3ccccc3)c3ccccc31)C2` (stereo not given in full): the Potency entry in assay [12] and in assay [13] was “inactive” throughout.
